These results are taken from PubChem BioAssay AID2530 (National Center for Advancing Translational Sciences (NCATS), 2010).

Inconclusive results are not listed. A call without a number means that no potency is given here. Calls of active or inactive are those of the source. The call rests on the fitted dose curve; in most records, active means well fitted inhibition curve with a large enough effect; inconclusive means small, poorly fitted or top-dose-only effect; inactive means flat fitted curve, though single readings scatter.
Potency means the concentration at half of the fitted maximal effect.

The target in this assay is Luciferin 4-monooxygenase (Photuris pensylvanica) (UniProt Q27757). Nature of the assay: Secondary Assay for Luciferase (Kinase-Glo TM) Inhibition Counterscreen. The note with it: Kinase-Glo luciferase enzyme, luminescence; series mostly up to 58.1 µM. As to the method: NIH Chemical Genomics Center [NCGC] Malcolm Walkinshaw, Hugh Morgan, Linda Gilmore University of Edinburgh, UK MLPCN Grant: 1 R03 MH085697-01 NCGC Assay Overview: Luciferase (Kinase-Glo, Promega Corporation) was assayed for its ability to generate light using ATP and luciferin as substrates. The ATP concentration in the assay (10 uM) was within the linear range of enzyme activity for the assay conditions used. This assay was used as an counter screen for human pyruvate kinase M2 isoform.
NCGC Assay Protocol Summary: Four uL of substrate mix (final concentration, 50 mM imidazole pH 7.2, 50 mM KCl, 7 mM MgCl2, 10 uM ATP, 0.01% Tween 20, 0.05% BSA) was dispensed into white 1536 well plates. Twenty-three nL of compound was delivered by a pin tool and 2 uL of luciferase detection mix (Kinase-Glo, Promega)) was added. Following 8-minute incubation at ambient temperature, luminescence was measured by a ViewLux (Perkin Elmer) at 5 seconds exposure/plate. Data were normalized to the controls for basal activity (DMSO only) and 100% inhibition (40 uM SIB 1757) and curve fitting was performed using Hill equation.
In general terms: Kinase-Glo reads ATP consumption through a luciferase reaction.
On to `O=C1CCc2cc(S(=O)(=O)Nc3cccnc3)ccc2N1`, for which the Potency entry is “inactive”.

For `O=C(Nc1ccc(N2CCOCC2)cc1)c1cn2ccccc2n1`, the Potency was 6.51 µM (active).

In the case of `O=C1c2ccccc2C(=O)N1c1cncc2ccccc12`, the Potency entry was “inactive”.

`O=C(/C=C/Nc1ccccc1Br)c1ccccn1`: the Potency is 13 µM (active).

Take `COc1ccc(C(=O)N=c2nc3ccccn3s2)cc1`: the Potency was 5.8 µM (active).

As for `Cc1ccc(NS(=O)(=O)c2ccc(N3CCCC3=O)cc2)cc1C`, the Potency entry is “inactive”.

Regarding `Cc1nc(N/N=C/c2ccccn2)sc1C`, the Potency is 5.8 µM (active).

On to `CSc1cc2c(s1)c1cnn(Cc3cccc(O)c3)c(=O)c1n2C`, for which the Potency result was “inactive”.

`Cc1ccc(NS(=O)(=O)c2ccc3c(c2)CCCC(=O)N3)cc1C`: the Potency entry is “inactive”.

For the molecule `O=C1c2ccccc2C(=O)N1Cc1ccccn1`, the Potency entry is “inactive”.

Regarding `Cc1ccc(NS(=O)(=O)c2cc3c(cc2F)NC(=O)CC3)cc1C`, the Potency entry is “inactive”.

`O=C1c2ccccc2C(=O)C1c1ccnc2ccccc12`: the Potency entry was “inactive”.

As to `Cc1ccc(NS(=O)(=O)c2cc3c(cc2-c2cn[nH]c2)NC(=O)CO3)cc1C`, the Potency result was “inactive”.

`CC(C)(C)NC(=O)C(c1ccncc1)N(C(=O)Cn1nnc(-c2ccc(F)cc2)n1)c1ccccc1` (stereo not given): the Potency entry was “inactive”.

For the molecule `COc1cccc(Cn2ncc3c4sc(S(C)=O)cc4n(C)c3c2=O)c1` (stereo not given), the Potency entry is “inactive”.

`O=C1CCc2cc(S(=O)(=O)Nc3ccc(-c4ccccc4)cc3)ccc2N1`: the Potency result was “inactive”.

Take `Cc1ccc(NS(=O)(=O)c2ccc3c(c2)CCN(C(=O)C(F)(F)F)C3)cc1C`: the Potency entry was “inactive”.

With `Cc1ccccc1N=CC1=C(O)c2ccccc2C1=O`, the Potency is 11.6 µM (active).

Take `Cc1ccc(N2C(=O)c3ccccc3C2O)nc1` (stereo not given): the Potency is 6.51 µM (active).

With `Oc1ccc(C23CC4CC(CC(C4)C2)C3)cc1O`, the Potency result was “inactive”.

As for `O=S1(=O)N=C(Oc2ccc(Cl)cc2)c2ccccc21`, the Potency entry is “inactive”.

For `COC(=O)CSC1=NS(=O)(=O)c2ccccc21`, the Potency result is “inactive”.

Consider `O=C1C=CC(=O)N1c1cccc(-c2ccccc2)c1`, for which the Potency result is “inactive”.

Regarding `Cc1ccc(NS(=O)(=O)c2cccc(F)c2)cc1C`, the Potency entry is “inactive”.

As for `Cc1ccc(S(=O)(=O)/N=C2/C=C(Sc3ncn[nH]3)C(=O)c3ccccc32)cc1`, the Potency result was “inactive”.

For the molecule `Cc1ccc(NS(=O)(=O)c2ccc3ccccc3c2)cc1C`, the Potency result is “inactive”.

On to `c1c2c(cc3sc(N4CCCCC4)nc13)OCO2`, for which the Potency is 10.3 µM (active).

Take `O=C1C(Cl)=C(NC(=O)c2ccccc2)C(=O)C(Cl)=C1NC(=O)c1ccccc1`: the Potency result was “inactive”.

For `O=C1c2ccccc2C(=O)N1Cc1ccncc1`, the Potency result was “inactive”.

As for `Cc1cc(N2C(=O)c3ccccc3C2=O)n[nH]1`, the Potency entry is “inactive”.

As to `O=C1CCc2cc(S(=O)(=O)Nc3cccc(F)c3)ccc2N1`, the Potency result was “inactive”.

Take `O=C1c2ccccc2C(=O)N1Cc1ccccc1`: the Potency entry is “inactive”.

As for `O=C1CCc2cc(S(=O)(=O)Nc3ccc(Cl)cc3)ccc2N1`, the Potency entry was “inactive”.

Consider `O=S(=O)(Nc1ccc(O)c(NS(=O)(=O)c2ccccc2)c1)c1ccccc1`, for which the Potency result is “inactive”.

Consider `Cc1ccc(NC(=O)c2ccc3c(c2)CCC(=O)N3)cc1C`, for which the Potency entry is “inactive”.

In the case of `Cc1ccc(NS(=O)(=O)c2ccc3[nH]c(=O)[nH]c3c2)cc1C`, the Potency entry was “inactive”.

For the molecule `Cc1ccc(NS(=O)(=O)c2cc3c(cc2-c2ccccc2)NC(=O)CO3)cc1C`, the Potency result was “inactive”.

For the molecule `CCNc1cccc(S(=O)(=O)N2CCN(S(=O)(=O)c3ccc4c(c3)OCCO4)CC2)c1`, the Potency result is “inactive”.

For `Cc1ccc(NS(=O)(=O)c2cc3c(cc2/C=C/c2ccccc2)NC(=O)CO3)cc1C`, the Potency result is “inactive”.

`O=S(=O)(c1ccc2c(c1)OCCO2)N1CCN(S(=O)(=O)c2c(F)cccc2F)CC1`: the Potency entry was “inactive”.
